Assay results taken from the supplement of paper PMC13380429.

Key:
[1] = system: Vero E6 infected with SARS-CoV-2; assay: morphology score (similarity to uninfected cells); higher = more like uninfected cells; details: 24 h
[2] = system: Vero E6 infected with SARS-CoV-2; assay: SARS-CoV-2 infection rate relative to infected DMSO; higher = more infection, active = 60 or less; details: 24 h

## C[C@H](Nc1ncnc2[nH]cnc12)c1nc2ccc(F)cc2c(=O)n1-c1ccccc1 [acalisib] (0.833333 µM)
[1]
  morphology score: -0.115
[2]
  SARS-CoV-2 infection rate: 110% (inactive)

## COC(=O)C1=C(C)NC(C)=C(C(=O)OC/C=C/c2ccccc2)C1c1cccc([N+](=O)[O-])c1 (stereo not given) [pranidipine] (10 µM)
[1]
  morphology score: -0.0636
[2]
  SARS-CoV-2 infection rate: 107% (inactive)

## C[N+](C)(C)CC(=O)O [betaine] (10 µM)
[1]
  morphology score: 0.11
[2]
  SARS-CoV-2 infection rate: 102% (inactive)

## COc1cc2nc(N3CCN(C(=O)COc4c(OC)cccc4C(C)C)CC3)nc(N)c2cc1OC (10 µM)
[1]
  morphology score: -0.065
[2]
  SARS-CoV-2 infection rate: 92.5% (inactive)

## Nc1ncnc2c1c(-c1ccc(Cl)cc1)nn2-c1cccc(-c2cnnn2Cc2cccc(-c3ccccc3)c2)c1 (10 µM)
[1]
  morphology score: -0.00803
[2]
  SARS-CoV-2 infection rate: 104% (inactive)

## Cc1cc(Nc2ncnc3ccc(-c4ccc(CNCCS(C)(=O)=O)o4)cc23)ccc1Oc1ccn2ncnc2c1 [HER2-Inhibitor-1] (10 µM)
[1]
  morphology score: 0.174
[2]
  SARS-CoV-2 infection rate: 95% (inactive)

## Cc1ccc2nc(NCCN)c3ncc(C)n3c2c1 (0.833333 µM)
[1]
  morphology score: -0.353
[2]
  SARS-CoV-2 infection rate: 116% (inactive)

## O=C(O)c1ccccc1C(=O)Nc1ccc(S(=O)(=O)Nc2nccs2)cc1 [phthalylsulfathiazole] (10 µM)
[1]
  morphology score: 0.162
[2]
  SARS-CoV-2 infection rate: 102% (inactive)

## CC(C)(CO)c1cc2cc(NC(=O)C3(c4ccc5c(c4)OC(F)(F)O5)CC3)c(F)cc2n1C[C@@H](O)CO [tezacaftor] (10 µM)
[1]
  morphology score: -0.0125
[2]
  SARS-CoV-2 infection rate: 108% (inactive)

## CCOC(=O)c1ccc(C#Cc2ccc3c(c2)C(C)(C)CCS3)nc1 [tazarotene] (10 µM)
[1]
  morphology score: -0.0471
[2]
  SARS-CoV-2 infection rate: 93% (inactive)
